These results are taken from PubChem BioAssay (NCI).

Each structure is given as a SMILES string. This is part of a sample that, as a whole, favours compounds with a hit. Of some 83,000 tested, about 20% had one in any assay.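 Assay: single dose, 48 h. Readout: percent growth (0 = no net growth; negative = cell death). Active: <10.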 Calls of active or inactive are those of the source.

The subject of the test is SK-MEL-28 melanoma. Put plainly: NCI-60 one-dose screen, 48 h (100 = growth as untreated, 0 = no growth, -100 = all killed). The following applies: 10 µM. As for the experimental part:
Growth inhibition of the SK-MEL-28 human tumor cell line is measured as a screen for anti-cancer activity. Cells are grown in 96 well plates and exposed to the test compound for 48 hours. Compounds are tested at a single concentration, which is 10^-5 M for most compounds. The reported endpoint is percent growth (GI% or GIPRCNT), where numbers from 0 - 100% represent growth inhibition, and numbers from -100% - 0 represent cell death. For example, a value of 40 represents 60% growth inhibition. A value of 0 means no net growth occurred over the course of the experiment. A value of -40 indicates 40% of cells at the beginning of the experiment died by the end of the experiment. A value of -100 means all cells are dead at the end of the experiment.
NCI-60 Human Tumor Cell Lines Screen was performed using the standard one-dose NCI protocol, which is described in more detail at https://dtp.cancer.gov/discovery_development/nci-60/default.htm.
Compounds with GIPRCNT values below 10 were considered active. Activity score was based on GIPRCNT using the following formula: […]
Score is 0 for GIPRCNT values of 100 or above, 50 for GIPRCNT values of 0, and 100 for GIPRCNT values of -100.
In the case of `O=C(N=Nc1c(O)[nH]c2ccc(Br)cc12)c1ccc2nc(-c3ccccc3)[nH]c2c1`, the growth was -98.4% (active).
Take `Clc1cccc(N/N=C/c2c[nH]c3ccccc23)n1`: the growth is 79.8% (inactive).
The result for `O=C(N/C(=C1/OCCN1Cc1ccccc1)[P+](c1ccccc1)(c1ccccc1)c1ccccc1)c1ccccc1` reads 22.8% (inactive); that for `O=C(CSc1nnc(-c2ccc3nc(-c4ccc(Cl)cc4)[nH]c3c2)o1)Nc1ccc(Br)cc1`, -94.4% (active).
Take `O=C(c1ccc(Cl)cc1)C1[C@H](c2ccccc2Br)[C@@H](c2ccccc2)NC12C(=O)Nc1ccccc12` (stereo not given in full): the growth was 44.8% (inactive).
Under `CCOP(=O)(OCC)O[C@H]1CCC(=O)[C@@H]2[C@H]1[C@H]1C[C@@H]3[C@@]4(C)CCCC(C)(C(=O)OC)[C@@H]4CC[C@@]23C=C1C(C)C` (stereo not given in full) stands 72.7% (inactive).
Take `CCCCSc1nc(Nc2ccc(/C(C)=N/NC(N)=S)cc2)c(C#N)c(-c2ccccc2)n1`: the growth was 66.3% (inactive).
As for `Cc1cccc2cc(-c3cc(-c4ccccc4)nc(=O)[nH]3)c(Cl)nc12`, the growth is 103% (inactive).
Consider `O=C(c1ccc(Cl)cc1)C1[C@H](c2ccc(Br)cc2)[C@@H](c2ccccc2)NC12C(=O)Nc1ccc(Br)cc12` (stereo not given in full), for which the growth was -93.8% (active).
For the compound `O=C(CSc1nnc(-c2c[nH]c3ccccc23)n1-c1ccccc1)Nc1ccc(C(=O)/C=C/c2ccccc2Cl)cc1`, the growth was 96.3% (inactive).
Regarding `O=C(N/N=C/c1ccc(B(O)O)o1)c1[nH]c2ccc(Br)cc2c1-c1ccccc1`, the growth is 62.1% (inactive).
Take `O=C1Nc2ccc(Cl)cc2/C1=C/c1cccc(OCc2ccccc2)c1`: the growth was 46.9% (inactive).
`O=C(CSc1ccc(-c2ccc(Cl)cc2)nn1)Nc1ccc(Cl)c(C(F)(F)F)c1`: the growth is 66.9% (inactive).
As for `COc1ccc(-c2cc(C(=O)N=Nc3c(O)[nH]c4ccc(Br)cc34)c3ccccc3n2)cc1`, the growth was 65.9% (inactive).
The result for `Cc1cc(C(F)(F)F)ccc1C(=O)Nc1sc2c(c1C#N)CCC(=O)C2` reads -83.9% (active).
Turning to `COC(=O)C[C@](O)(CCCC(C)(C)O)C(=O)O[C@H]1C(OC)=C[C@@]23CCC(=O)N2CCc2cc4c(cc2[C@@H]13)OCO4`, the growth is 103% (inactive).
Under `CN1CCN(c2ccc(C(=O)/C=C/c3cc(C(F)(F)F)ccc3Cl)cc2)CC1` stands -97.6% (active); under `COc1ccc(/C(CSc2nnc(-c3c[nH]c4ccccc34)n2-c2ccccc2)=N/O)cc1`, 37.4% (inactive).
With `N#Cc1c(NC(=O)c2cccc(C(F)(F)F)c2)sc2c1CCC(O)=C2`, the growth was 33.9% (inactive).
The result for `COc1ccc(CCN2C(=O)/C(=C/c3csc(C#N)n3)SC2=S)cc1OC` reads 18.9% (inactive).
As to `CN(CCF)c1ccc(/C=C/C(=O)c2ccc(N)cc2O)cc1`, the growth is 101% (inactive).
Under `CCN1CCN(c2ccc(NC(=O)Nc3ccc(-c4cc(C(=O)NC(C)C)c5ncccc5n4)cc3)cc2C(F)(F)F)CC1` stands -98.9% (active); under `Cc1noc2c(Cc3ccc([N+](=O)[O-])cc3)nn(CC(=O)N/N=C/c3ccc(Cl)cc3)c(=O)c12`, 69.9% (inactive); under `COC1=C[C@@]23CCC(=O)N2CCc2cc4c(cc2[C@H]3[C@H]1OC(=O)C(C)(C)O)OCO4`, 105% (inactive).
Under `C=CCn1c(SCC(=O)Nc2ccc(C(=O)/C=C/c3ccccc3)cc2)nnc1-c1c[nH]c2ccccc12` stands 68.5% (inactive); under `COc1ccc(/C=C/C(=O)c2ccc(S(=O)(=O)NCCNc3nc(Nc4ccc(F)cc4)nc(N(C)C)n3)cc2)cc1`, 31.6% (inactive).
Under `C=C(C)[C@@H]1CC[C@]2(C(=O)OC)CC[C@]3(C)[C@H](CC[C@@H]4[C@@]5(C)CC[C@H](N)C(C)(C)[C@@H]5CC[C@]43C)[C@@H]12` stands -100% (active).
Consider `COc1ccc(/C=N/N=C(\C)c2ccc3c(c2)Nc2ccccc2S3)cc1O`, for which the growth was 60.9% (inactive).
Under `NS(=O)(=O)c1ccc(NC(=O)CSc2ccc(-c3ccccc3)nn2)c(Br)c1` stands 94.7% (inactive); under `CONC[C@]1(C)C=C2C(=O)[C@](C)(O)C3(CC3)C(C)=C2[C@H]1O`, -73.2% (active).
In the case of `O=C1Nc2cc(Cl)ccc2/C1=C/c1ccc(OCc2ccc(Br)cc2F)cc1`, the growth is -60.7% (active).
`CC(C)(C)Nc1nc2cc(Cl)c(Cl)cc2nc1S(C)(=O)=O`: the growth is 62.3% (inactive).
Regarding `COC[C@@H](CC(C)C)N=C1NC(=O)/C(=C/c2ccc3ncsc3c2)N1`, the growth is 0.97% (active).
Regarding `O=C(O)CCCCCCCCCCN1C(=O)/C(=C/c2cnc(-c3ccc(Cl)cc3)s2)SC1=S`, the growth was 40% (inactive).
Under `OCCCNc1oc(-c2ccccc2)nc1[P+](c1ccccc1)(c1ccccc1)c1ccccc1` stands 7.68% (active); under `COC(=O)C(Cc1ccc(O)c(O)c1)NC(=O)C(CSC/C=C(\C)CCCC(C)CCCC(C)CCCC(C)C)NC(C)=O` (stereo not given), 25.1% (inactive); under `C=C1CCC2C3(C)COC(c4c(F)cccc4F)OC3CCC2(C)C1CC(O)C1=CCOC1=O` (stereo not given), 62.3% (inactive).
Regarding `CCNCCCn1c2c(c3cc(OC)c(OC)cc3c1=O)C(=O)c1cc3c(nc1-2)OCO3`, the growth was 71% (inactive).
Under `O=C1CCC(N2Cc3c(NCc4ccc(-c5ccccc5)cc4)cccc3C2=O)C(=O)N1` (stereo not given) stands 91.4% (inactive); under `CC(=O)NS(=O)(=O)c1ccc(NC(=O)CSC2=NC(c3ccccc3)C(C(C)=O)=C(C)N2)cc1` (stereo not given), 107% (inactive).
